Experimental data published in ChEMBL document CHEMBL4649984, “CBP30, a selective CBP/p300 bromodomain inhibitor, suppresses human Th17 responses” (Proc Natl Acad Sci U S A, 2015).
Where “and” joins values, the source holds several entries; their conditions need not be identical. Equal entries are not always repeated.

Experiments:
[1] = target: Bromodomain-containing protein 4 (Homo sapiens) (UniProt O60885); conditions: Compound concentration 10.0 uM, Protein concentration 2.0 uM
[2] = target: T1, Transcription intermediary factor 1-alpha (Homo sapiens) (UniProt O15164); conditions: Compound concentration 10.0 uM, Protein concentration 2.0 uM
T1 sequence (whole entry): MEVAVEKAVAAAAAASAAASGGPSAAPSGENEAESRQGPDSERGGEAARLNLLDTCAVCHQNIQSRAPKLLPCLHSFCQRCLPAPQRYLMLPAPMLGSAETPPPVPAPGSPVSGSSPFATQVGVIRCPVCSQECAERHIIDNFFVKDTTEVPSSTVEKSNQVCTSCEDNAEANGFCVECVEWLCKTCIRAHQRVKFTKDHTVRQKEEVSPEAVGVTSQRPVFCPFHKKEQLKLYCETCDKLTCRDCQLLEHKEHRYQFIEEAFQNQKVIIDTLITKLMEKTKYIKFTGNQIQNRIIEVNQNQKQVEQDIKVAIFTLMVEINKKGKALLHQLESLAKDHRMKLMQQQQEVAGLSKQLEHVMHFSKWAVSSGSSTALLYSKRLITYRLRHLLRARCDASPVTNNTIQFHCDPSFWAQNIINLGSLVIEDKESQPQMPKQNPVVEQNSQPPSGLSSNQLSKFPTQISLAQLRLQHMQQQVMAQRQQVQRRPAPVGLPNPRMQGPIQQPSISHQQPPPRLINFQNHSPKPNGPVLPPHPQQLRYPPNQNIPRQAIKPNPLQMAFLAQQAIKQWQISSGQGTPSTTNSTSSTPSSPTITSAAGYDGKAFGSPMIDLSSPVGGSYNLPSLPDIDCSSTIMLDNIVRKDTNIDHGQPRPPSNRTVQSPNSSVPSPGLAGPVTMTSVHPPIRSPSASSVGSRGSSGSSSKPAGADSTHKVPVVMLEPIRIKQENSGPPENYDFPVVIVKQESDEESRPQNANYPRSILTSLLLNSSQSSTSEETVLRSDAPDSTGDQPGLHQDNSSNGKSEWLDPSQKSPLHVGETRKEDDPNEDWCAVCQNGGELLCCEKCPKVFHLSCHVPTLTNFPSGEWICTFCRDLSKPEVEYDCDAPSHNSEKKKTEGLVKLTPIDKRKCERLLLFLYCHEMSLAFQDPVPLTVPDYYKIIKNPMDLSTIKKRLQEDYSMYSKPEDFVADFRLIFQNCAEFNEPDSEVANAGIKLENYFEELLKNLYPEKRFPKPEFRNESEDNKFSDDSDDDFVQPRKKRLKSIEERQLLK

SMILES: COc1ccc(CCc2nc3cc(-c4c(C)noc4C)ccc3n2C[C@H](C)N2CCOCC2)cc1Cl
- ΔTm [1]: 1.65 °C and 2.75 °C
- ΔTm [2]: 0.88 °C
